These results are taken from PubChem BioAssay AID1851 (National Center for Advancing Translational Sciences (NCATS), 2009).

As a reminder, the AC50 is the concentration giving half of the maximal activity seen.

Among all 16,000 compounds or so, about 5,800 (36%) were called active. Inconclusive results (about 23%) are left out. The call rests on the fitted dose curve; in most records, active means well fitted curve in the direction sought with a large enough effect; inconclusive means small, poorly fitted or top-dose-only effect, or effect the other way; inactive means no such curve, though single readings can be large or run the other way. This is one part of the list. A structure can be active in one record and inactive in another.
On the % scale 0 is the no-effect control and ±100 the full control effect.

The assay deals with Cytochrome P450 2C19 (Homo sapiens) (UniProt P33261). As to the kind of experiment: Cytochrome panel assay with activity outcomes. As to conditions: recombinant CYP, pro-luciferin dealkylation, luminescence, p450-cyp2c19; series mostly up to 57.1 µM; activity, negative = inhibition: at the top concentration.
Chain of Cytochrome P450 2C19 (Homo sapiens) (P33261 whole entry, looked up): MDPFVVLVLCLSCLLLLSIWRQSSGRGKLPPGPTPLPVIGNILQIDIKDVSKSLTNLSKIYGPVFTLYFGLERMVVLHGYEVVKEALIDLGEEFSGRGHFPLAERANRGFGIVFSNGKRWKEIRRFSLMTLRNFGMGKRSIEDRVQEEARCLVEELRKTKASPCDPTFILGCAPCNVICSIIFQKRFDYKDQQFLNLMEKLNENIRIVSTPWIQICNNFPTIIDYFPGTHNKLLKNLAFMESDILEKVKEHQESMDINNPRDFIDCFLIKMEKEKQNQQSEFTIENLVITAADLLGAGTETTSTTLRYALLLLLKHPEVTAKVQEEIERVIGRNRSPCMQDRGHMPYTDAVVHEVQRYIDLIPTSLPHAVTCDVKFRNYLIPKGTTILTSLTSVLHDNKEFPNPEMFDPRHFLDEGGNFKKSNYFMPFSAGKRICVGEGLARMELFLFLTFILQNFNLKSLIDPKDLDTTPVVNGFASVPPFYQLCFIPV
`CCOc1ccc(NC(=O)C(=O)NCC2CCCN2CC)cc1` (configuration not stated): the “activity, negative = inhibition” value is 34.5% (inactive).

Take `CN(C)Cc1ccccc1-c1nccc(NC2CC2)n1`: the “activity, negative = inhibition” value was 15.1% (inactive). Same read-out and setting: the same measure for `Nc1nc(SCc2ccccc2Cl)cc(C(=O)O)n1`: 35% [at 11.4 µM] (inactive). `O=C(O)C[C@H](Cc1ccccc1Cl)C(=O)O`: the activity, negative = inhibition is 14.2% [at 11.4 µM] (inactive). Consider `COC(=O)c1cnn(C(=O)c2cc(OC)ccc2Br)c1N`, for which the AC50 was 20 µM (active). For `O=C(CSCc1c(F)cccc1Cl)NCC1CCCO1` (configuration not stated), the half-maximal activity concentration (AC50) is 11.2 µM (active). As to `Cc1cccc(C(=O)O)c1C[C@H]1NCC[C@H]2c3ccccc3N[C@@H]12`, the activity, negative = inhibition is 3.69% [at 11.4 µM] (inactive). As to `Cc1nnc(SCc2nc(N)nc(Nc3ccccc3)n2)s1`, the AC50 was 14.1 µM (active). On the same count and under the same terms, as for `CCN(CC)S(=O)(=O)c1ccc(C(=O)NC2=C(C(=O)OC)SCC2)cc1`, the figure is 8.91 µM (active); as for `CCn1c(SCC(=O)Nc2ccc3c(c2)OCCO3)nc2c(c1=O)SC(C)C2` (configuration not stated), 8.91 µM (active). As to `O=C(O)Cc1c[nH]c2ccc(O)cc12`, the AC50 result was “inactive”. In the case of `CC(C)c1ccc(/C=N/NC(=O)CN(c2cccc(Cl)c2Cl)S(C)(=O)=O)cc1`, the AC50 is 15.8 µM (active).

Turning to `CO/N=C\[C@@H](C)[C@H](OCc1ccccc1)C(C)C`, the activity, negative = inhibition is 2.64% [at 11.4 µM] (inactive).

Regarding `C[C@@H]1C[C@@H]2[C@H]3CCC4=CC(=O)C=C[C@]4(C)[C@]3(Cl)[C@@H](O)C[C@@]2(C)[C@@]1(O)C(=O)CO`, the “activity, negative = inhibition” value was 15.2% (inactive). The same measure, in the same setting: the same measure for `O[C@@H](c1ccccc1)C1CCN(CCc2ccccc2)CC1`: -43.7% (inactive).

Take `CCN1/C(=C/c2ccc3cccc(C)c3[n+]2CC)Sc2ccccc21`: the “activity, negative = inhibition” value was -0.21% (inactive).

With `CN1CCN(c2ncc3nc(-c4cccc(C#N)c4)c(=O)n(CCC#N)c3n2)CC1`, the “activity, negative = inhibition” value was 11.8% (inactive).

For `CC1(C)C2([N+](=O)[O-])CN3CC1([N+](=O)[O-])CN(C2)C31CCCC1`, the “activity, negative = inhibition” value was 3.32% (inactive). With `FC(F)(F)c1nc(N2CCCC2)ncc1-c1nnnn1-c1ccccc1`, the half-maximal activity concentration (AC50) was 0.631 µM (active). Still for that read-out and setting: the same measure for `COc1cc(/C=N\NC(=O)C2C(=O)NCC2c2ccccc2)cc(OC)c1O` (configuration not stated): “inactive”.

As for `CN(C)c1ncc2nc(-c3ccc(Cl)cc3)c(=O)n(Cc3cccs3)c2n1`, the “activity, negative = inhibition” value was 34.8% (inactive). Still for that read-out and setting: as for `CCn1c(=O)[nH]c2cc(Cl)c(Cl)cc21`, the figure is -23.1% (inactive). As for `CC1=NN(c2ccccc2)C(=O)/C1=C\c1c(C)[nH]n(-c2ccccc2)c1=O`, the “activity, negative = inhibition” value was -3.54% (inactive). On the same count and under the same terms, the same measure for `O=C(O)[C@@H]1[C@@H]2C[C@H]([C@@H](Br)[C@H]2N2C(=O)CCC2=O)[C@@H]1C(=O)O`: 39.9% [at 11.4 µM] (inactive); for `COC(=O)N1CCC[C@@]2(CCN(C(=O)Nc3cccc(F)c3)C2)C1`: -41.5% (inactive); for `CN(C)CCSCCO`: 28.5% [at 11.4 µM] (inactive). As to `Cc1cc(C)c(C#N)c(SCc2cc3c(cc2Cl)OCO3)n1`, the AC50 was 6.31 µM (active). The same measure, in the same setting: as for `Cc1ccc(S(=O)(=O)N(CC(=O)N/N=C/c2ccc(F)cc2)c2cccc3cccnc23)cc1`, the figure is 1.12 µM (active).

`CCOC(=O)c1cc(-c2ccccc2)sc1NC(=O)C(C)(C)C`: the “activity, negative = inhibition” value is 0.519% (inactive). On the same count and under the same terms, as for `Nc1nc(Cl)nc2c1ncn2[C@@H]1O[C@@H](CO)[C@@H](O)[C@H]1O`, the figure is -18.4% (inactive). Take `CN(C)Cc1ccccc1-c1nc(NCc2ccccc2)c2ccccc2n1`: the “activity, negative = inhibition” value is -36.4% (inactive). `Cc1ccc(NC(=S)N2CCN(C(=O)C3CCCO3)CC2)c(C)c1` (configuration not stated): the “activity, negative = inhibition” value is -24.4% (inactive). As to `O=C(O)[C@H](Cc1ccc(O)c([N+](=O)[O-])c1)N1C(=O)c2ccccc2C1=O`, the activity, negative = inhibition was 26.2% [at 11.4 µM] (inactive). Take `O=C(Nc1ccc2c(c1)nc1n2CCN(C2CCCCC2)C1)NC1CCCCC1`: the AC50 is 14.1 µM (active). Still for that read-out and setting: as for `CC(C)n1nnnc1SCC(=O)NCc1ccc2c(c1)OCO2`, the figure is 5.01 µM (active). On the same count and under the same terms, as for `CC(=O)N1CCC2(CCCN(Cc3nccs3)C2)CC1`, the figure is 5.01 µM (active).

For the compound `O=C(CCCn1c(=S)[nH]c2ccc(Br)cc2c1=O)NCC1CCCO1` (configuration not stated), the AC50 is 3.55 µM (active). Same read-out and setting: the same measure for `COC(=O)c1ccc(N2CCN(CC(=O)c3ccc(-c4ccccc4)cc3)CC2)c([N+](=O)[O-])c1`: 5.01 µM (active). In the case of `Cn1c(SC2CCCCC2=O)nnc1-c1ccncc1` (configuration not stated), the AC50 is 7.08 µM (active). On to `Cc1ccc[n+](CC(=O)c2cc3ccccc3oc2=O)c1`, for which the AC50 result was “inactive”.

As to `COc1cccc(C2=NOC(C(=O)NCCN3CCOCC3)C2)c1` (configuration not stated), the “activity, negative = inhibition” value was -20.2% (inactive). On to `Clc1ccc(Sc2cc(N3CCOCC3)nc(-c3ccccc3)n2)cc1`, for which the AC50 is 3.55 µM (active). Turning to `CSc1nc(-c2ccc(C)cc2)[nH]c1S(=O)(=O)c1ccccc1`, the AC50 is 8.91 µM (active).

In the case of `Cc1cccc(NC(=O)CSc2nc(COc3ccccc3)nc3ccccc23)c1C`, the AC50 is 2 µM (active). Same read-out and setting: as for `O=C(Nc1ccc2c(c1)OCCO2)c1cc2sccc2n1Cc1ccc(F)cc1`, the figure is 1 µM (active). In the case of `CNc1ncnc2ccc(-c3ccccc3C#N)cc12`, the “activity, negative = inhibition” value was -33.6% (inactive). Consider `Cc1noc(C)c1C(=O)N1CCC2(CCCN(c3ccncc3)C2)CC1`, for which the “activity, negative = inhibition” value was 20% (inactive).
